According to PubChem BioAssay:
Records with an inconclusive call do not appear. Active and inactive are the calls of the source.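 The calls were made as follows, unless noted: active = inhibition over a set limit, the all-compound mean plus 3 SD, in both replicate runs; inconclusive = over that limit in just one replicate run; inactive = at or under that limit in both runs.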

How the values were obtained:
[1] = reducers of endogenous Her2 protein level, primary screen, SKBR3 breast tumor cells, AlphaScreen, ATP viability (AID 461;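 active = Her2 level under about 52% in both replicate screens, with viability over 70% of control, limit read from the data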;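 as to Her2 level: lower value means less Her2 protein in the cells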;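 as to viability: percent of carrier control wells set as 100% viability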); details: 18-24 h, measured here: SKBR3 viability, ATP luminescence, at 10 µM
[2] = target: Receptor tyrosine-protein kinase erbB-2 (Homo sapiens) (UniProt P04626); assay: as above; details: 18-24 h, at 10 µM, stronger effect = lower value
[3] = SK-BR-3 cell growth inhibitors, pilot screen, 24 h, human (AID 572;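 active = viability at or below 10% of carrier control in both of two separate runs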;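 also: compound exposure lasted between 18 and 24 h rather than exactly 24 h; 100% = carrier-treated control wells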); details: SK-BR-3 viability, CellTiter-Glo luminescence, at 10 µM, stronger effect = lower value
[4] = HUVEC growth inhibition – cell-based, human, primary screen (AID 575;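 active = viability at or below 30% in both replicate assays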;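 also: 100% = median of untreated cell wells with 0.1% DMSO on each plate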); details: HUVEC proliferation, CellTiter-Glo luminescence, 72 h; at 10 µM; stronger effect = lower value
[5] = growth inhibitors of H69AR lung tumor, primary screen, human, duplicate replicates (AID 580;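 active = viability at or under a set limit in both replicates, limit being median viability minus 3 SD, cut at about 48% in these data, passing the limit was not always enough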;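 also: 100% = mean luminescence of untreated wells and 0% = no signal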); details: H69AR lung tumor cells viability, ATP luminescence, 72 h; at 10 µM; stronger effect = lower value
[6] = reversal of MRP1-mediated doxorubicin resistance, pilot screen, H69AR cells, doxorubicin co-treatment (AID 601;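 active = viability loss from added drug above about 55%, and viability with drug at most 40%, in both replicates, limit read from the data, passing the limit was not always enough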); details: CellTiter-Glo, 72 h, at 10 µM; for differential viability (reversal): stronger effect = higher value
[7] = 384-well plate pilot, post-Golgi transport modulator project, inhibition of yeast transport mutant growth (AID 636; in the data active = inhibition above about 31%); details: absorbance 615 nm, about 18 h, stronger effect = higher value
[8] = growth suppression of yeast trafficking mutant, preliminary HTS, modulators of trafficking downstream of Golgi apparatus project, 1536-format plate, OD 615 nm (AID 637; in the data active = inhibition above about 30%); details: yeast transport mutant growth, absorbance 615 nm, 18 h; stronger effect = higher value
[9] = OD615 S. cerevisiae growth inhibition, permissive medium, pilot counter-assay, permissive growth control for S. cerevisiae lifespan shortening project (AID 705;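 active = growth inhibition above 25% in both replicates, a cutoff set 3 SD above the mean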); details: OD615, 24 h, at 10 µM, stronger effect = higher value
[10] = Restrictive medium S. cerevisiae growth inhibition, OD615, pilot screen of yeast lifespan reduction project, restrictive growth control (AID 706;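 active = growth inhibition above a set limit, 3 SD over mean compound inhibition, in both replicates, cut at about 43% in these data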;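 also: modified DeaD lifespan yeast strain shifted to restrictive glucose medium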); details: OD615, 48 h, at 10 µM, stronger effect = higher value
[11] = viability gain of MRP-1-high H69AR cells under doxorubicin, pilot screen, MRP-1 activator project, CellTiter-Glo, duplicate (AID 807;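 active = viability increase at or above a cutoff of the median across tested compounds plus 3 SD, cut at about 8.5% in these data, passing the limit was not always enough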;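 also: compound pretreatment 18-22 h then 72 h combined with doxorubicin; 0% = doxorubicin alone and 100% = vehicle without doxorubicin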); details: H69AR viability with doxorubicin, CellTiter-Glo luminescence; at 10 µM; stronger effect = higher value
[12] = growth suppression of beta-catenin knockout HCT116, pilot screen, human colon tumor cells (AID 823;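 active = cell viability at or below a set limit in both duplicate runs, the limit being the all-compound median minus 4 SD, cut at about 23% in these data, passing the limit was not always enough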;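 also: 0% = wells killed by 20 µM Hyamine and 100% = untreated DMSO cell wells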); details: CellTiter-Glo, 60 h, at 10 µM, stronger effect = lower value
[13] = growth suppression of PTEN-deleted HCT116, pilot screen, cell-based, HCT116 clonal line, CellTiter-Glo (AID 824;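 active = viability at or below 27.92% in each of two runs, the all-compound median minus 4 SD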;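 also: 0% = 20 µM Hyamine control and 100% = vehicle cell control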); details: 60 h, at 10 µM, stronger effect = lower value
[14] = inhibitors of the yeast RAM network, pilot screen, dse1pr::URA3 reporter, 5-FOA selection (AID 869);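 also: 0% = DMSO wells with no growth and 100% = 10 µM 1-NA-PP1 with full growth; RAM network block rescues cells from 5-FOA so hits raise OD615 growth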; details: S. cerevisiae dse1pr::URA3 5-FOA growth, OD615, 2 d; at 10 µM; stronger effect = higher value; strain carries analog-sensitive mutant Cbk1 kinase
[15] = RAM signaling pathway blockade in yeast – S. cerevisiae, Pdr1DBD-CYC8 efflux-inhibited sensitized strain, primary screen (AID 1298;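 active = RAM network inhibition above 8.4% in each of two replicates, 3 SD over the compound average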;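 also: 0% = DMSO untreated cells without growth and 100% = 10 µM 1-NA-PP1 full growth; higher means more yeast growth rescued from 5-FOA killing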); details: S. cerevisiae cbk1-as DSE1-URA3 strain, 5-FOA growth OD615, 2 d; at 50 µM; stronger effect = higher value
[16] = H69AR cells + 2 uM doxorubicin, measured here: viability with 2 uM doxorubicin, stronger effect = lower value
[17] = H69AR cells, compound alone cytotoxicity

Chain of Receptor tyrosine-protein kinase erbB-2 (Homo sapiens) (P04626 whole entry, looked up): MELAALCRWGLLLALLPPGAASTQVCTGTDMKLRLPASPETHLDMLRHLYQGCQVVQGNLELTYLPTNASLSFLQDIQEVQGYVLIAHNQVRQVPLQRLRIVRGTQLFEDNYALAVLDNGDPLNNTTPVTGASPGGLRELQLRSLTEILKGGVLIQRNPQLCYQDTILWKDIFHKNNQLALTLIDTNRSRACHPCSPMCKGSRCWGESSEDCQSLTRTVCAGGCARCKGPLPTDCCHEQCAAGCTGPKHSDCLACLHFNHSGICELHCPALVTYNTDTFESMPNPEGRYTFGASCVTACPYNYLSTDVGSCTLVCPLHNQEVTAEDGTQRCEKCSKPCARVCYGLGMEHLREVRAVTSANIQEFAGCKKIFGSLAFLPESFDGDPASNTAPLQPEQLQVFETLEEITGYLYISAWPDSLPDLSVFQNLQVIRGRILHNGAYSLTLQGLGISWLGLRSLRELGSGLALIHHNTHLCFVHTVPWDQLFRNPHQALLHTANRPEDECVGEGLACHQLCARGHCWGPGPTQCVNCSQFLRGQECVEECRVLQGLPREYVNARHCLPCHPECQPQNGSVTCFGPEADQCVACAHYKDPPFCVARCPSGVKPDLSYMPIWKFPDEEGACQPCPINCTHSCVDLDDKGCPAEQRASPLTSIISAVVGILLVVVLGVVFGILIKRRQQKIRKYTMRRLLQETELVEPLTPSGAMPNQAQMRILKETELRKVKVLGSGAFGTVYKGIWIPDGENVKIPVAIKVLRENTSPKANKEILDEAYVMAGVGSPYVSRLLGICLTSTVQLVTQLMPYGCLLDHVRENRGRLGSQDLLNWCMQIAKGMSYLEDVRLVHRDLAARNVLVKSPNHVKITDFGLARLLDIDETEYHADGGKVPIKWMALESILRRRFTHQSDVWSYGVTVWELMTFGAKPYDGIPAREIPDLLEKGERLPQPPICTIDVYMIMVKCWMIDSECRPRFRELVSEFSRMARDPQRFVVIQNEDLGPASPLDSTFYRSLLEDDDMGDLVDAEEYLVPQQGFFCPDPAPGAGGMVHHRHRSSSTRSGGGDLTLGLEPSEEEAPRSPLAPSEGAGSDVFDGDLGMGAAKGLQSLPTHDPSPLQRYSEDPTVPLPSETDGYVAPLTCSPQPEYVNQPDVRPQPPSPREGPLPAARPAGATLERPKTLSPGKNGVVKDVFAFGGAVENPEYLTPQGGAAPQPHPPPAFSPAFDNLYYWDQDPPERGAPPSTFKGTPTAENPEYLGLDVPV

COc1cccc2cc(C(=O)N3CCN(c4ccc(C)cc4C)CC3)c(=O)oc12
88.5%: viability [6, 16]
116%: viability [1]
96.5%: viability [6, 17]
inactive: Her2 level [2] 110% | viability [3] 116% | viability [4] 93.7% | viability [5] 96.5% | differential viability (reversal) ([6]; H69AR cells + 2 uM doxorubicin) 7.98% | inhibition [7] -3.6% | inhibition [8] -6.67% | growth inhibition [9] -7.67% | growth inhibition [10] 5.05% | viability increase [11] -2.99% | viability [12] 85.3% | viability [13] 74.3% | inhibition [14] -0.005% | RAM network inhibition [15] 1.18%

Cc1c(NC(=O)c2noc3c2CCc2ccccc2-3)c(=O)n(-c2ccccc2)n1C
99.7%: viability [6, 17]
inactive: Her2 level [2] 97.5% | viability [3] 95.5% | viability [4] 102% | viability [5] 99.7% | differential viability (reversal) ([6]; H69AR cells + 2 uM doxorubicin) -5.54% | inhibition [7] -5.73% | inhibition [8] -7.21% | growth inhibition [9] -3.5% | growth inhibition [10] 6.45% | viability increase [11] -0.3% | viability [12] 101% | viability [13] 102% | inhibition [14] 1.05% | RAM network inhibition [15] 4.92%
105%: viability [6, 16]
95.5%: viability [1]

CCOC(=O)N1CCC(NC(=O)c2ccc(CS(=O)(=O)c3c(Cl)cccc3Cl)o2)CC1
inactive: Her2 level [2] 90% | viability [3] 84.5% | viability [4] 95.8% | viability [5] 104% | differential viability (reversal) ([6]; H69AR cells + 2 uM doxorubicin) 6.95% | inhibition [7] 2.31% | inhibition [8] 0.83% | growth inhibition [9] -12.4% | growth inhibition [10] -27.1% | viability increase [11] -1.87% | viability [12] 106% | viability [13] 93.5% | inhibition [14] 1.53% | RAM network inhibition [15] 2.82%
104%: viability [6, 17]
84.5%: viability [1]
96.6%: viability [6, 16]

COc1ccc(CNC(=O)c2nnn(Cc3ccc(OC)cc3)c2N)cc1
inactive: Her2 level [2] 101% | viability [3] 89.5% | viability [4] 77.5% | viability [5] 86.5% | differential viability (reversal) ([6]; H69AR cells + 2 uM doxorubicin) -1.82% | inhibition [7] -2.69% | inhibition [8] 3.17% | growth inhibition [9] -3.35% | growth inhibition [10] -1.51% | viability increase [11] -3.08% | viability [12] 91% | viability [13] 85.4% | inhibition [14] 1.69% | RAM network inhibition [15] 2.66%
89.5%: viability [1]
86.5%: viability [6, 17]
88.3%: viability [6, 16]

COc1cccc(C2C(C(=O)c3ccc(C)o3)=C(O)C(=O)N2CCCN(C)C)c1 (stereo not drawn)
95%: viability [6, 16]
99.5%: viability [1]
108%: viability [6, 17]
inactive: Her2 level [2] 90.5% | viability [3] 99.5% | viability [4] 100% | viability [5] 108% | differential viability (reversal) ([6]; H69AR cells + 2 uM doxorubicin) 12.6% | inhibition [7] -4.73% | inhibition [8] 7.14% | growth inhibition [9] -10.7% | growth inhibition [10] -11.7% | viability increase [11] -1.16% | viability [12] 102% | viability [13] 96.1% | inhibition [14] -0.125% | RAM network inhibition [15] 1.67%

CCOc1ccccc1C1C(C(=O)Nc2ccc(OC)cc2)=C(C)Nc2nc(CCCO)nn21 (stereo not drawn)
82.6%: viability [6, 16]
91.3%: viability [6, 17]
87.5%: viability [1]
inactive: Her2 level [2] 89.5% | viability [3] 87.5% | viability [4] 84.4% | viability [5] 91.3% | differential viability (reversal) ([6]; H69AR cells + 2 uM doxorubicin) 8.7% | inhibition [7] -0.4% | inhibition [8] -2.17% | growth inhibition [9] -9.82% | growth inhibition [10] -7.01% | viability increase [11] -0.17% | viability [12] 109% | viability [13] 98.7% | inhibition [14] 0.865% | RAM network inhibition [15] 1.36%

O=C1c2ccccc2C(Nc2ccc3c(c2)OCCO3)N1Cc1ccc2c(c1)OCO2 (stereo not drawn)
86.4%: viability [6, 17]
inactive: Her2 level [2] 94.5% | viability [3] 91% | viability [4] 64.8% | viability [5] 86.4% | differential viability (reversal) ([6]; H69AR cells + 2 uM doxorubicin) -4.04% | inhibition [7] -5.73% | inhibition [8] 0.5% | growth inhibition [9] -4.37% | growth inhibition [10] 8.02% | viability increase [11] 0.68% | viability [12] 82.2% | viability [13] 72.2% | inhibition [14] 2.92% | RAM network inhibition [15] 4.31%
91%: viability [1]
90.4%: viability [6, 16]

CSc1cccc(NC(=O)C2CCN(S(=O)(=O)c3ccc(F)cc3)CC2)c1
84.4%: viability [6, 17]
inactive: Her2 level [2] 70.5% | viability [3] 77.5% | viability [4] 93.7% | viability [5] 84.4% | differential viability (reversal) ([6]; H69AR cells + 2 uM doxorubicin) -0.92% | inhibition [7] -7.57% | inhibition [8] -6.23% | growth inhibition [9] -1.68% | growth inhibition [10] -13.7% | viability increase [11] -4.63% | viability [12] 64.3% | viability [13] 62% | inhibition [14] 1.71% | RAM network inhibition [15] 7.8%
85.3%: viability [6, 16]
77.5%: viability [1]

O=C1c2ccccc2C(Nc2ccc3c(c2)OCO3)N1Cc1ccc2c(c1)OCO2 (stereo not drawn)
83.4%: viability [6, 17]
87.1%: viability [6, 16]
86%: viability [1]
inactive: Her2 level [2] 81.5% | viability [3] 86% | viability [4] 50% | viability [5] 83.4% | differential viability (reversal) ([6]; H69AR cells + 2 uM doxorubicin) -3.75% | inhibition [7] -0.27% | inhibition [8] 1.83% | growth inhibition [9] -0.885% | growth inhibition [10] -1.48% | viability increase [11] -0.78% | viability [12] 76.8% | viability [13] 70.1% | inhibition [14] 1.67% | RAM network inhibition [15] 4.17%
